Results on three molecules are retold here after PubChem BioAssay (NCATS).

Experiment [1] in a line: qHTS assay for small molecule agonists of the antioxidant response element (ARE) signaling pathway (AID 651741; active = well fitted activation curve with a large enough effect in the signal ratio; the % refers to the signal ratio; also: potency is read from the fitted curve at half-maximal effect; as to activation: % of control where 0% means no effect). The gist of the method: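 Beta-lactamase reporter under ARE control in HepG2 cells, 2,000 per well, was induced by 16 h compound treatment at 37 C. Read-out was fluorescence from LiveBLAzer B/G FRET substrate after 2 h at room temperature.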
A short description of experiment [2]: qHTS assay for small molecule activators of the p53 signaling pathway (AID 651743; active = well fitted activation curve with a large enough effect in the signal ratio, not every such curve was filed as active; the % refers to the signal ratio; also: series mostly up to about 92 µM; % of control where 0% means no effect). Conditions: HCT-116 p53RE-bla, beta-lactamase FRET ratio, 16 h; activation: stronger effect = higher value. A digest of the protocol:
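After 16 hours compound treatment at 37 C, HCT-116 cells stably expressing p53RE-driven beta-lactamase were loaded with LiveBLAzer B/G FRET substrate for 2 hours at room temperature. Fluorescence intensity served as the p53 activation read-out.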
Background: In qHTS, concentration-response curves come from the screen itself.

Experiment [3] can be described thus: qHTS assay for environmental chemicals that activate the Aryl hydrocarbon Receptor (AhR) signaling pathway (AID 651777). Also: % of control where 0% means no effect; nearly all actives have a fitted effect of over 15% in size. The settings on record: 1A2-DRE human hepatoma cells, luciferase, 24 h; activation: stronger effect = higher value. The gist of the method: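 1A2-DRE human hepatoma reporter line; 1,200 cells/well; cmpd or DMSO 24 h, 37 C/5% CO2; One-Glo 30 min RT; luciferase lum.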

Experiment [4] addresses Peroxisome proliferator-activated receptor alpha (Homo sapiens) (UniProt Q07869). Nature of the experiment: qHTS assay for small molecule agonists of the peroxisome proliferator-activated receptor alpha (PPARalpha) signaling pathway (AID 651778). Also: % of control where 0% means no effect. The settings on record: PathHunter PPARalpha complementation, chemiluminescence, 6 h; max response: stronger effect = higher value. The gist of the method:
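Chemiluminescence from complemented enzyme reported PPARalpha activation in cells after 6 hr of compound treatment at 37 C. The detection reagent was incubated for 60 min at room temperature, and compounds were scored as agonists.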

The nature of experiment [5]: qHTS assay for small molecule activators of the nuclear factor-kappa B (NF-kB) signaling pathway (AID 651749; active = well fitted activation curve with a large enough effect in the signal ratio; the % refers to the signal ratio; also: series mostly up to about 77 µM; % of control where 0% means no effect). The settings on record: NF-kB-bla ME-180 cells, beta-lactamase FRET ratio, 16 h; stronger effect = higher value. The gist of the method: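 Activation measured after 16 hr compound treatment at 37C, 5% CO2, of 2,000 ME-180 cells/well stably expressing an NF-kB response element–driven beta-lactamase reporter, via FRET-disruption fluorescence.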

The target of experiment [6] is Tumor necrosis factor (Homo sapiens) (UniProt P01375). Nature of the experiment: qHTS assay to identify small molecules that stimulate Tumor Necrosis Factor-alpha (TNF-alpha) secretion (AID 651757; active = well fitted curve in the direction sought with a large enough effect in the signal ratio; the % refers to the signal ratio; also: 0% is about no effect). A digest of the protocol:
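Human monocytic THP-1 cells are plated, treated with compound and held at 37 C for 17 hrs. Labeled anti-TNF-alpha antibody mixture is then added; after 3 hr at room temperature, TR-FRET signal reports secreted TNF-alpha.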

The structures appear in SMILES notation. Values joined by “and” are separate entries in the source; they are usually repeats but may differ in a detail not shown here. Equal entries are not always repeated. Inconclusive results are not listed. Active and inactive are the calls of the source. Unless noted, calls follow the shape of the dose curve; as a rule, active = well fitted activation curve with a large enough effect; inconclusive = small, poorly fitted or top-dose-only effect; inactive = flat fitted curve, though single readings scatter.

Sequence of Peroxisome proliferator-activated receptor alpha (Homo sapiens) (Q07869 whole entry, looked up): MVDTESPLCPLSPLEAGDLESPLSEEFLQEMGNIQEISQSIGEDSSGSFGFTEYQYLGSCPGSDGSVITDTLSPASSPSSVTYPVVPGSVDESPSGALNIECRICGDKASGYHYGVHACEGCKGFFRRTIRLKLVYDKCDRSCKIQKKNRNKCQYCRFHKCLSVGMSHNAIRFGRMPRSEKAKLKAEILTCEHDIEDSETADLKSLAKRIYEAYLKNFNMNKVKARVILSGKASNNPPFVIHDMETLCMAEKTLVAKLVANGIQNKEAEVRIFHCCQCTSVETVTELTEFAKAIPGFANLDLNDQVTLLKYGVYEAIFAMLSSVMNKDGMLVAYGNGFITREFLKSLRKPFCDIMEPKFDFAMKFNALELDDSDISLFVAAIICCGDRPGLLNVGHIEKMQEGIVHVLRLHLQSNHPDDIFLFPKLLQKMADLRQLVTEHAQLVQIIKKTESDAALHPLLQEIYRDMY
Sequence of Tumor necrosis factor (Homo sapiens) (P01375 whole entry, looked up): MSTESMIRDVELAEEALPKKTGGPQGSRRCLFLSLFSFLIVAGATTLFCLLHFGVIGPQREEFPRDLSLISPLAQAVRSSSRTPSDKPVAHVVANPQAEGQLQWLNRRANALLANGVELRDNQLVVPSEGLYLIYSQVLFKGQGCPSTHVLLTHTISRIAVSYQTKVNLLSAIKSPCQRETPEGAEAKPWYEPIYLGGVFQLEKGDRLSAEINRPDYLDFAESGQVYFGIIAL

`COCC(=O)N(c1c(C)cccc1C)C(C)C(=O)OC` (stereo not drawn): the Potency result in experiment [1] was “inactive”. Also, the activation in experiment [2] was -5.17% (inactive); in experiment [3], 3.48% (inactive). Besides, the max response in experiment [4] was -1.66% (inactive).

With `C[C@@H]1C[C@@H]([C@H](O)CC2CC(=O)NC(=O)C2)C(=O)[C@@H](C)C1`, the activation was 3.69% (inactive) and -1.29% (inactive) and 0.673% (inactive) in experiment [2]; 5.34% (inactive) in experiment [5]. Besides, in experiment [6], the Potency result is “inactive”. The max response in experiment [4] was -1.34% (inactive) and -7.61% (inactive) and -0.958% (inactive).

Turning to `COP(=O)(OC)C(O)C(Cl)(Cl)Cl` (stereo not drawn), in experiment [1], the Potency is 19.3 µM (active). In addition, the activation in experiment [2] was 6.58% (inactive); in experiment [5], 1.93% (inactive); in experiment [3] it was 1.53% (inactive). Also, the max response in experiment [4] was -2.06% (inactive).
